Assay results: the supplement of paper PMC10127200
Structures can show the parent of a compound that is named as a salt.

Key:
Test in all cases: Euclidean distance of Cell Painting phenotypic profile (signed KS, 77 features) to DMSO centroid (dimensionless distance); 5 or 10 uM (library dependent); higher = stronger phenotypic change vs DMSO (phenoactivity)
Settings in all cases: 48 h
[1] = system: 786-O
Summary of the method: (§1)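 Harmony extracted 77 features from 20X confocal images (9 fields/well) of stained cells, scoring each as a signed Kolmogorov-Smirnov statistic against same-plate vehicle wells. The cells, five cancer lines and a healthy fibroblast line, had received library compounds for 48 h at 10 or 5 uM depending on library, with 0.1% DMSO final. Phenoactivity is the Euclidean distance from each plate-position-corrected, correlation-weighted, top-dose replicate-averaged profile to the median vehicle profile.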

[2] = system: A549
Summary of the method: as §1

[3] = system: DU145
Summary of the method: as §1

[4] = system: FB
Summary of the method: as §1

[5] = system: HEPG2
Summary of the method: as §1

[6] = system: OVCAR4
Summary of the method: as §1

SMILES	Euclidean distance [1]	Euclidean distance [2]	Euclidean distance [3]	Euclidean distance [4]	Euclidean distance [5]	Euclidean distance [6]
CCn1c2ccccc2c2cc(Nc3ccnc(NCCCN4CCOCC4)n3)ccc21	3.23	2.84	1.12	2.94	2.27	1.98
COc1ccnc(C[S+]([O-])c2nc3cc(-n4cccc4)ccc3[nH]2)c1C (configuration not stated) [Ilaprazole sodium]	1.23	0.928	0.81	0.764	0.518	1.26
Cc1[nH]c(/C=C2\C(=O)Nc3ccccc32)c(C)c1CCC(=O)O [TSU-68 (SU6668. Orantinib)]	0.704	0.699	0.85	0.825	0.787	0.814
Cc1[nH]c(/C=C2\C(=O)Nc3ccc(S(=O)(=O)N(C)c4cccc(Cl)c4)cc32)c(C)c1C(=O)N1CCN(C)CC1	2.57	3.08	2.03	2.51	1.47	3.13
COc1cc2c(Oc3ccc4[nH]c(C)cc4c3F)ncnc2cc1OCCCN1CCCC1 [Cediranib (AZD2171)]	4.22	4.27	3.51	4.47	3.58	4.53
CCOC(=O)CCC(=O)O[C@H]1[C@H](O[C@@H]2[C@@H](C)[C@H](O[C@H]3C[C@@](C)(OC)[C@@H](O)[C@H](C)O3)[C@@H](C)C(=O)O[C@H](CC)[C@@](C)(O)[C@H](O)[C@@H](C)C(=O)[C@H](C)C[C@@]2(C)O)O[C@H](C)C[C@@H]1N(C)C [Erythromycin Ethylsuccinate]	1.09	0.82	1.09	1.04	0.715	1.3
CN1C(C(=O)Nc2ccccn2)=C(O)c2sccc2S1(=O)=O [Tenoxicam]	0.866	1.16	1.02	0.733	2.05	1.22
Cc1cc(NS(=O)(=O)c2ccc(N)cc2)no1 [Sulfamethoxazole sodium]	1.09	0.64	1.01	0.902	0.561	1.28
C[C@@H](Oc1cc(-n2cnc3ccc(CN4CCN(C)CC4)cc32)sc1C(N)=O)c1ccccc1C(F)(F)F	3.44	3.82	4.26	3.6	3.95	2.85
CCCCN(CCCC)CC(O)c1cc(Cl)cc2c1-c1ccc(Cl)cc1/C2=C/c1ccc(Cl)cc1 (configuration not stated) [Lumefantrine]	1.17	1.42	0.953	0.94	0.895	0.763
CC(C)(O/N=C(\C(=O)N[C@@H]1C(=O)N2C(C(=O)[O-])=C(C[n+]3ccccc3)CS[C@H]12)c1csc(N)n1)C(=O)O [Ceftazidime]	1.39	0.613	0.815	1.06	0.385	1.62
Cc1cccc(N(C)C(=S)Oc2ccc3ccccc3c2)c1 [Tolnaftate]	1.29	0.815	1.01	0.908	1.96	1.36
CC1(C)O[C@@H]2[C@@H](CO[C@@]3(COS(N)(=O)=O)OC(C)(C)O[C@@H]23)O1 [Topiramate]	1.24	1.07	0.829	0.965	0.72	0.977
C[N+]1(C)CCC(OC(=O)C(O)(c2ccccc2)C2CCCC2)C1 (configuration not stated) [Glycopyrrolate]	1.08	0.747	1.06	1.02	0.678	1.74
CCCCC1=NC2(CCCC2)C(=O)N1Cc1ccc(-c2ccccc2-c2nnn[nH]2)cc1 [Irbesartan]	1.03	0.928	0.351	0.966	0.777	1.79
CCC(=O)N1CCN(c2ccc(-n3c(=O)ccc4cnc5ccc(-c6cnc7ccccc7c6)cc5c43)cc2C(F)(F)F)CC1 [Torin 1]	2.66	3.46	2.74	4.26	2.78	3.47
CC[C@H](C)[C@H](NC(=O)[C@H](Cc1ccc(O)cc1)NC(=O)[C@@H](NC(=O)[C@H](CCCN=C(N)N)NC(=O)[C@@H](N)CC(=O)O)C(C)C)C(=O)N[C@@H](Cc1cnc[nH]1)C(=O)N1CCC[C@H]1C(=O)N[C@@H](Cc1ccccc1)C(=O)O [Angiotensin II human Acetate]	1.66	0.986	0.817	1.24	0.532	0.985
CCC(=O)O[C@@H]1CC(=O)O[C@H](C)C/C=C/C=C/[C@H](O)[C@H](C)C[C@H](CC=O)[C@H](O[C@@H]2O[C@H](C)[C@@H](O[C@H]3C[C@@](C)(O)[C@@H](OC(=O)CC)[C@H](C)O3)[C@H](N(C)C)[C@H]2O)[C@H]1OC [Midecamycin]	0.98	1.59	0.874	1.31	1.08	1.07
O=P(O)(O)OC(Cn1cncn1)(Cn1cncn1)c1ccc(F)cc1F [Fosfluconazole]	1.39	0.635	1.39	0.872	0.852	1.23
O=C(O)COCCN1CCN([C@H](c2ccccc2)c2ccc(Cl)cc2)CC1 [Levocetirizine Dihydrochloride]	0.875	1.39	0.783	1.09	0.867	1.4
C=C1CC[C@H](O)C/C1=C/C=C1\CCC[C@]2(C)[C@@H]([C@H](C)/C=C/[C@H](C)C(C)C)CC[C@@H]12 [Vitamin D2]	2.59	0.759	5.76	1.38	2.02	2.05
COc1cc(NS(C)(=O)=O)ccc1Nc1c2ccccc2nc2ccccc12 [Amsacrine hydrochloride]	3.5	3.49	4.13	3.04	3.28	3.46
COc1ccc(-c2cc(=O)c3c(OC)c(OC)c(OC)c(OC)c3o2)cc1 [Tangeretin]	0.981	1.05	1.17	0.742	0.656	1.06
Cc1c(NC(=O)OC[C@@H]2COCCN2)cn2ncnc(Nc3ccc4c(cnn4Cc4cccc(F)c4)c3)c12	2.06	1.47	1.13	1.52	1.28	0.963
Cc1nc(Nc2ncc(C(=O)Nc3c(C)cccc3Cl)s2)cc(N2CCN(CCO)CC2)n1 [Dasatinib]	3.15	3.53	4.42	3.41	2.2	3.92
Cc1cc(O)cc(C)c1Cl [Chloroxylenol]	0.814	0.825	1.13	0.9	0.668	0.718
CCCC(=O)O[C@]1(C(=O)COC(C)=O)CC[C@H]2[C@@H]3C[C@H](F)C4=CC(=O)C=C[C@]4(C)[C@@]3(F)[C@@H](O)C[C@@]21C [Difluprednate]	1.73	2.5	2.59	1.74	0.695	1.82
